In all, about 16,000 compounds went through this assay and about 4,000 (25%) were called active. Roughly 26% stayed inconclusive and do not appear here. These entries were drawn from the full list. A number with no mark means an inactive call. Calls follow the shape of the dose curve; as a rule, active = well fitted curve in the direction sought with a large enough effect; inconclusive = small, poorly fitted or top-dose-only effect, or effect the other way; inactive = no such curve, though single readings can be large or run the other way.
What follows are compounds tested against Cytochrome P450 2C9 (Homo sapiens) (UniProt P11712) (assay: Cytochrome panel assay with activity outcomes). Conditions: recombinant CYP, pro-luciferin dealkylation, luminescence, p450-cyp2c9; series mostly up to 57.1 µM; activity, negative = inhibition: at the top concentration.
Chain of Cytochrome P450 2C9 (Homo sapiens) (P11712 whole entry, looked up): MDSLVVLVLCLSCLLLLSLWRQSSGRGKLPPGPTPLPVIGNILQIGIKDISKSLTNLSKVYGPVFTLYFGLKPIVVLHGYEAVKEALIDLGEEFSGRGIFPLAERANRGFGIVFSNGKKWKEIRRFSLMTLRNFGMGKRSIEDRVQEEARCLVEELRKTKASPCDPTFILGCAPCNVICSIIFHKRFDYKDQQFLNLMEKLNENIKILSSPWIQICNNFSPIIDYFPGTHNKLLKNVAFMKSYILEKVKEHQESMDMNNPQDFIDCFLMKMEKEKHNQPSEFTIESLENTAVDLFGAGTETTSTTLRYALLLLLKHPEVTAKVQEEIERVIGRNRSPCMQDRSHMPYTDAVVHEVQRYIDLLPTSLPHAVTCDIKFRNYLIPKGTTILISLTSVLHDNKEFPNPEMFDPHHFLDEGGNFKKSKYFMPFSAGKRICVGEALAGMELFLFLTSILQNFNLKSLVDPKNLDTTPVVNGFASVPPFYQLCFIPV
% is scaled to controls: 0 for no effect and ±100 for the full control effect.

Row | SMILES | activity, negative = inhibition | AC50
1 | Cc1cc(C)c(-c2cc([C@H](C)O/N=C3/[C@H]4OC4[C@@H](O)[C@H]4[C@H]3CCn3c(=O)n(-c5ccccc5)c(=O)n34)on2)c(C)c1 (stereo partly drawn) | -29.1% [at 11.4 µM] | 
2 | CCn1c(=O)c2[nH]c(-c3ccccc3)nc2n(CC)c1=O | 3.25% | 
3 | Cc1[nH]c2ccccc2c1CCNC(=O)c1ccc2c(c1[N+](=O)[O-])C(=O)c1ccccc1C2=O | -4.48% | 
4 | COC(=O)Cn1nc(-c2ccccc2)n(-c2ccccc2)c1=S | -24.6% | 
5 | Cc1cc(/C=N/n2cnnc2)c(C)n1-c1ccc(OCc2ccccc2F)cc1 |  | 4.47 µM (active)
6 | COc1ccccc1CNc1ncnc2ccc(-c3ccc(C(=O)N(C)C)cc3)cc12 | 0.573% [at 2.29 µM] | 
7 | CCCc1nn(-c2ccccc2)c2c1C(c1cccs1)C(C#N)=C(N)O2 (stereo not drawn) |  | 4.47 µM (active)
8 | CC(=O)N1CCC2(CCCN(c3ncccn3)C2)CC1 | -3.08% | 
9 | CC(C)(C)C(=O)NC(Nc1cccc2cccnc12)C(Cl)(Cl)Cl (stereo not drawn) |  | 1.26 µM (active)
10 | CCOC(=O)COc1c(OC)cc(Cl)cc1C1Nc2ccccc2C(=O)N1c1ccc(F)cc1 (stereo not drawn) |  | 0.282 µM (active)
11 | N#Cc1cc2[nH]c(=O)c(=O)[nH]c2cc1[N+](=O)[O-] | -4.14% | 
12 | Cc1cc(C(=O)C(=O)NC(C)C)c(C)n1-c1ccc([N+](=O)[O-])cc1 | -6.96% | 
13 | N#CC1=C(N)OC2=C(CC/C2=C\c2ccccc2)C1c1ccccc1 (stereo not drawn) |  | 0.355 µM (active)
14 | CO[C@H]1COC(=O)[C@H](Cc2ccccc2)NC(=O)C/C=C\[C@@H](C)[C@H](OC)COC(=O)C/C=C\[C@@H]1C | 2.05% [at 11.4 µM] | 
15 | CCn1c(SCc2cccc(C)c2)nnc1-c1ccc(C)cc1 | -21.7% | 
16 | COc1ccccc1C(=O)O/N=C1/CCCc2c1ccc(OC)c2[N+](=O)[O-] |  | 12.6 µM (active)
17 | CS(=O)(=O)Nc1cccc(-c2nc(Nc3ccc(F)cc3)c3ccccc3n2)c1 | -24.2% [at 2.29 µM] | 
18 | CC(=O)Nc1sc2c(c1C(N)=O)CCCC2 | -29.9% | 
19 | O=C1C(=O)N(Cc2ccc(Cl)c(Cl)c2)c2ccccc21 | 1% | 
20 | CCSc1nnc2n(N)c(=O)c3ccccc3n12 | -10.6% | 
21 | Cc1nc2nc(SCC(=O)NCc3ccco3)nn2c(C)c1Cc1c(F)cccc1Cl |  | 0.708 µM (active)
22 | COc1ccc(-c2nc3cnc(N4CCNCC4)nc3n(C)c2=O)cc1 | -21.4% | 
23 | O=C(CSc1nc2ccccc2o1)NC(=O)NCc1ccccc1 |  | 7.08 µM (active)
24 | COc1ccc(C(=O)N2CCC3(CC2)CCN(c2ccncc2)CC3)cc1 | 1.22% | 

Row | SMILES | activity, negative = inhibition | AC50
25 | CCCCCCCCSc1nnc(CSc2nc3nc(C)cc(C)n3n2)o1 |  | 17.8 µM (active)
26 | COc1ccc(-c2noc(N(C)CC(=O)Nc3cccc(C(F)(F)F)c3)n2)cc1 |  | 5.01 µM (active)
27 | CC(=O)c1cc2c(cc1NC(=O)CCCC(=O)O)OCO2 | 0.864% | 
28 | CCOc1ccc(CNC(=O)C2CC(=O)N(C3CCCC3)C2)cc1OC (stereo not drawn) | 2.04% | 
29 | C#CCCCO/N=C1/[C@H]2O[C@@H]2[C@@H](O)[C@H]2[C@H]1CCn1c(=O)n(C)c(=O)n12 | 4.28% [at 11.4 µM] | 
30 | CCCC[P+](CCCC)(CCCC)Cc1ccc(NC(=O)[C@@H](Cc2ccc3ccccc3c2)NC(=NC2CCCCC2)NC2CCCCC2)cc1 | 0.236% | 
31 | COc1cccc(-c2nccc(N(C)Cc3ccco3)n2)c1 | 2.63% [at 2.29 µM] | 
32 | CO[C@H]1COC(=O)[C@@H](C)COC(=O)[C@@H](Cc2ccccc2)NC(=O)C/C=C\[C@H]1C | 5.22% [at 11.4 µM] | 
33 | CN(C)c1ccc(O)c2c1C[C@H]1C[C@H]3[C@@H](N(C)C)C(=O)C(C(N)=O)=C(O)[C@]3(O)C(=O)C1=C2O | -3.59% [at 25.6 µM] | 
34 | Cn1c(=O)c2[nH]c(COCc3nc4c([nH]3)c(=O)n(C)c(=O)n4C)nc2n(C)c1=O | 7.37% [at 11.4 µM] | 
35 | FC(F)(F)c1nnc2c(Sc3ccc(Cl)cc3)nc3ccccc3n12 | -15.9% | 
36 | COCCn1c(=O)c(-c2ccccc2)nc2cnc(Nc3cccc(OC)c3)nc21 | -9.31% | 
37 | O=C(OCc1ccc(Cl)cc1)c1ccccc1C(=O)c1ccccc1 |  | 4.47 µM (active)
38 | CCN1/C(=C/c2ccc3cccc(C)c3[n+]2CC)Sc2ccccc21 | -24.6% | 
39 | CC(C)=NOCc1ccc(-c2cc(-c3ccccc3)no2)cc1 | 12% [at 11.4 µM] | 
40 | Cc1cccc(NC(=S)NC(=O)c2cccs2)n1 |  | 10 µM (active)
41 | O=c1oc2cc(N=Cc3ccc4c(c3)OCO4)ccc2c2ccccc12 | -21.1% [at 11.4 µM] | 
42 | COCCNc1nc(-c2ccccc2CN(C)C)nc2ccccc12 | 1.68% [at 2.29 µM] | 
43 | CO[C@H]1COC(=O)CCC[C@@H](C)[C@H](OC)COC(=O)[C@H]2CCCN2C(=O)C/C=C\[C@@H]1C | 5.44% [at 11.4 µM] | 
44 | N#Cc1cc(-c2ccccc2)cnc1Sc1ccc(Cl)cc1 |  | 3.55 µM (active)
45 | Cn1cc(C(=O)N/N=C/C(Br)=C\c2ccccc2)ccc1=O | -26% | 
46 | CCN(CC)S(=O)(=O)c1ccc(OC)c(NC(=O)CSc2ccccc2)c1 |  | 2.51 µM (active)
47 | CCCCCCCCCCCCCCCC(=O)NC(C)C | -0.628% | 
48 | CCCN=C(N)NCCC[C@H](N)C(=O)O |  | 3.98 µM (active)

From PubChem BioAssay AID1851 (National Center for Advancing Translational Sciences (NCATS), 2009)
